89 compounds from PubChem BioAssay AID488965 (Broad Institute, 2010) can be followed below.

SMILES strings stand for the structures. In all, about 340,000 compounds went through this assay and about 210 (0.062%) were called active. What follows is part of a selection rich in actives, with near analogues and random picks from the rest. Unmarked numbers belong to inactive results. No stated cut-off is given here; in the data, active means inhibition above about 30% (passing the limit was not always enough); inconclusive means no clear call, values can overlap the other calls.

For the test, the system named is PvdQ acylase [Pseudomonas aeruginosa LESB58]. The test is described as follows: P. aeruginosa PvdQ acylase inhibitors, primary screen, biochemical, fluorescence, plate reader and imaging, single point (AID 488965).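 Further: 0% = vehicle neutral wells and 100% = reference inhibitor wells.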 Conditions: purified PvdQ acylase, at 10 µM, stronger effect = higher value.
For the compound `CC(CNC(=O)Cn1cnc2c(OCc3ccccc3)ncnc21)c1ccccc1` (centres undefined), the inhibition was -13.2%. As for `CCCCNC(=O)N1CCCC(N(C)CCc2ccc(OC)c(OC)c2)C1` (centres undefined), the figure is -14.5%; as for `COc1cccc(NC(=O)c2ccccc2N(Cc2ccccc2)S(C)(=O)=O)c1`, -17.2%. As for `COc1ccc(C(=O)NC2CCN(C(=O)Nc3ccc(F)cc3)CC2)cc1`, the figure is -6.33%; as for `C#CCOCCOCCOCCNc1nc(N2CCN(C(=O)[C@H](CO)n3cc([C@@H](N)C(C)C)nn3)CC2)nc(N2CCN(C(=O)[C@H](CCC(=O)O)n3cc([C@@H](N)[C@H](C)CC)nn3)CC2)n1`, -4.25%; as for `Cc1oc(-c2ccccc2Cl)[n+]([O-])c1C`, -3.53%. `CCCCCCNS(=O)(=O)c1ccccc1Br`: the inhibition is -11.4%. Then `Cc1ccc(N(CCC(=O)O)S(=O)(=O)c2cccc(C(F)(F)F)c2)cc1`, with -8.9%; and `CC(NC(=S)NNS(=O)(=O)c1ccc(C(C)(C)C)cc1)c1ccccc1` (centres undefined), with -8.37%; and `CC1CCCCC1NCC(=O)Nc1ccccc1C(=O)Nc1ccccc1` (centres undefined), with -4.86%. As for `CN1CCN(S(=O)(=O)c2ccc(Nc3ccc(F)cc3)nc2)CC1`, the figure is 4.04%; as for `CCc1ccccc1S(=O)(=O)Cc1ccc(C(=O)NCCc2ccccc2)o1`, -14.5%. As for `CCNC(=O)N1CCCC(C(=O)c2ccc(-c3ccccc3)cc2)C1` (centres undefined), the figure is -11%; as for `Cc1ccc2nc(SCC(=O)N3CCN(c4ccccc4)CC3)nc(=O)n2c1`, -4.06%.

On to `COc1cccc(C2=CC(=O)C[C@H](c3ccc(F)cc3)C2)c1OC`, for which the inhibition is -13.7%. `Cc1nc2nc(C)c(CCC(=O)N3CCN(c4ccccc4)CC3)c(C)n2n1`: the inhibition is -9.01%. `CN1CCN(CC(O)COCc2ccc3c(c2)OCO3)CC1` (centres undefined): the inhibition is 13.9%. As for `CCOC(=O)C1CCCN(C(=O)C2CCN(c3nnc(-n4cccc4)s3)CC2)C1` (centres undefined), the figure is -9.35%; as for `Cc1ccc(CNS(=O)(=O)CCNC(=O)c2ccccc2)cc1`, 0.203%. Then `O=C(NCc1cccc(Cl)c1)C1CCC(=O)N(C2CC2)C1` (centres undefined), with 0.749%. Then `CCC(C(=O)NC1CCCC1)N(C(=O)Cn1nnc(-c2ccc(C)o2)n1)c1ccc(OC)c(OC)c1` (centres undefined), with -6.8%; and `C=CCc1cccc2cc(C(=O)OCC)c(=O)oc12`, with 13.8%.

For the compound `Cc1c(C(=O)NCCN2CCOCC2)sc2nc(-c3ccc(F)cc3)cn12`, the inhibition was -12.4%. As for `O=C1CC(C(=O)O)NC(=S)N1` (centres undefined), the figure is -11%; as for `Cc1ccc(S(=O)(=O)NCCSC(C)(C)C)cc1`, 6.35%.

Take `COc1ccc(-c2ocnc2C(=O)Nc2ccc3c(c2)CCC3)cc1`: the inhibition was 0.782%. As for `COc1ccc(N(C)C(=O)C2CCN(S(=O)(=O)c3cccc4nsnc34)CC2)cc1`, the figure is -10.1%. As for `Cc1cc(C)c2c(NC(=O)C3CC3)nn(C)c2n1`, the figure is 3.4%; as for `CC1=C(C(=O)Nc2cc(C)ccn2)C(c2cnn(C)c2)C2=C(CC(c3ccccc3)CC2=O)N1` (centres undefined), -10.4%. Consider `CCOC(=O)N1CCC(Nc2c(NCCCN3CCN(CC)CC3)c(=O)c2=O)CC1`, for which the inhibition is -6.72%. Turning to `COc1ccc(Cn2c(-c3ccc(Cl)cc3)c[n+]3ccccc23)cc1`, the inhibition was -9.83%. Then `CCCCNC(=O)N1CCN(S(C)(=O)=O)CC1`, with -13.6%.

`COc1ccc(Cn2cc(CN3CCS(=O)(=O)N(Cc4ccc(-c5cccc(Cl)c5)cc4)C(C)C3=O)nn2)cc1` (centres undefined): the inhibition was 6.04%. As for `CNC[C@H](CC1CCCCC1)NC[C@H](NCCC1CCCC1)[C@H](C)O`, the figure is -4.64%.

Take `NS(=O)(=O)c1ccc(NC(=S)N2CCCC2)cc1`: the inhibition was 9.11%. As for `Cc1ccc(NC(=O)c2nc[nH]c2C(=O)N2CCCCC2)c(C(=O)c2ccccc2)c1`, the figure is 6.08%. Then `COc1ccccc1N1CCN(C(=O)CCS(=O)(=O)c2ccc3c(c2)NC(=O)C(C)S3)CC1` (centres undefined), with -17.3%; and `O=C(NCC(=O)N(Cc1cccs1)C(C(=O)NC1CCCCC1)c1ccco1)c1cccs1` (centres undefined), with -5.29%; and `O=C(NCCc1ccccc1)C1CC1`, with 11.7%.

Regarding `C/C=N/N(c1ccccc1)c1ccccc1`, the inhibition is -15.2%. Then `CC(=O)c1nn(-c2ccc(C)cc2)cc1C(=O)c1cccc(Br)c1`, with -6.55%.

`CCOC(=O)N1CCC(=NNC(N)=O)CC1`: the inhibition was 5.61%. Then `Cc1nc2ccccc2c(=O)n1-c1ccc(F)c(NC(=O)c2cccs2)c1`, with 4.62%; and `CC(Sc1nnc(Cc2ccc([N+](=O)[O-])cc2)o1)C(N)=O` (centres undefined), with 5.89%; and `COc1ccccc1C(=O)N(Cc1ccc(C)o1)C1CCS(=O)(=O)C1` (centres undefined), with -16.8%.

Turning to `CCCC1CC(C)(C(=O)Cn2[nH]c(=O)ccc2=O)OC1=O` (centres undefined), the inhibition was -24.8%. Then `O=C(NCCc1ccccc1)C1CCC(Cn2c(=O)c3ccccc3n(Cc3cccnc3)c2=O)CC1` (centres undefined), with -13.5%; and `O=C(O)c1ccc(OCC2CCCO2)cc1` (centres undefined), with -9.45%; and `CCOc1ccc(-c2noc(CCC(=O)NC3CCCC3)n2)cc1OC`, with 3.89%. As for `O=C(N/N=C/c1ccc(Cl)cc1)c1nc2ccc([N+](=O)[O-])cc2c(=O)[nH]1`, the figure is -8.55%.

Turning to `Cc1csc(NC(=O)Nc2ccccc2[N+](=O)[O-])n1`, the inhibition is -8.58%. As for `O=C1C=C(c2cccc(Cl)c2O)C[C@@H](c2ccc(F)cc2)C1`, the figure is -5.55%. Then `CCN(CC)c1ccc(NC(=O)c2ccc(Cl)nc2)cc1`, with -15.1%; and `CCn1c(SCC(=O)Nc2ccc(OC)c(OC)c2)nnc1-c1c[nH]c2ccccc12`, with -5.34%; and `CC(C)C(=O)Nc1oc(-c2ccccc2)cc1C#N`, with 7.27%. As for `Cn1cccc1C(C#N)c1ccccc1C#N` (centres undefined), the figure is 56.5% (active); as for `Cc1nnc(SCC(=O)N(C(C)C)C(C)C)nc1C`, -17%. Regarding `O=C1C=CC(=O)N1c1ccc(N2CCCCC2)cc1`, the inhibition is -13.5%. In the case of `C[C@@]12C(=O)N(c3cccc(Br)c3)C(=O)N1[C@H](c1ccc(Cl)cc1)[C@@H]1C(=O)N(C3CCCCC3)C(=O)[C@@H]12`, the inhibition is -10.3%. As for `Cc1cc(C)cc(NC(=O)N(C)Cc2ccccc2)c1`, the figure is -16%; as for `COc1cc([C@H](Cc2ccccc2)NC(C)=O)oc(=O)c1`, -11.2%; as for `COc1ccc(NS(=O)(=O)c2cc(NC(=O)CC(=O)c3ccc([N+](=O)[O-])cc3)ccc2C)cc1`, -17.8%. As for `Cc1ccc(C(=O)Nc2nnc(C3=COCCO3)o2)cc1C`, the figure is -6.48%; as for `NC(=O)c1ccc(NC(=O)COC(=O)c2c3c(nc4ccccc24)/C(=C\c2ccc4c(c2)OCO4)CCC3)cc1`, 12.2%; as for `O=C(CN(c1ccccc1)S(=O)(=O)c1ccc(Cl)cc1)Nc1ccccc1C(=O)N1CCCC1`, -7.63%. As for `CSC1=N/C(=C\C=C\c2cccs2)C(=O)S1`, the figure is 93.4% (active); as for `COc1ccccc1NS(=O)(=O)c1ccc(C)c(C(=O)NCC(c2ccco2)N(C)C)c1` (centres undefined), -1.08%. Consider `C/C(Cc1ccccc1)=N\NC(=O)CNC(=O)c1cccc(Br)c1`, for which the inhibition is 2.03%. Then `O=C(Nc1c2c(nn1-c1ccc(F)cc1)CS(=O)C2)C12CC3CC(CC(C3)C1)C2` (centres undefined), with -15.9%; and `O=C(CCCOc1ccccc1)NCc1ccco1`, with -2.34%. Then `COc1ccc(OCC(=O)NN2Cc3ccccc3C2=N)cc1`, with 7.9%.

On to `COc1ccc(N(CC(=O)NC2CCCCCCC2)S(=O)(=O)c2c(C)nn(C)c2C)cc1`, for which the inhibition was -11.2%.

For the compound `O=C(N/C(=C/c1ccc(Cl)cc1)C(=O)N1CCCCC1)c1ccco1`, the inhibition is -10.7%. On to `CN1C(C(=O)NCC2CC2)CC2Cn3c(nc4ccccc43)C21` (centres undefined), for which the inhibition was -7.73%. Then `CC(=O)c1ccccc1NC(=O)C1CC(=O)N(c2ccc3c(c2)OCCO3)C1` (centres undefined), with 3.1%. On to `COc1ccccc1NC(=O)C(C)OC(=O)CC1CCCC1` (centres undefined), for which the inhibition was -15.2%. Consider `CC1CCN(c2ccc([N+](=O)[O-])cc2C(N)=O)CC1`, for which the inhibition is -4.82%.

Consider `O=C(COC(=O)/C=C/c1cccs1)NC1CCCCC1`, for which the inhibition is -1.95%. Then `Cc1nn(CCOc2ccc(Br)cc2)c(C)c1[N+](=O)[O-]`, with -14%; and `CCCCCN(C(=O)NC(=O)Nc1ccccc1OC)S(C)(=O)=O`, with -5.97%. As for `Cc1ccc(C(c2sc3nc(C)nn3c2O)N2CCN(c3ccc(F)cc3)CC2)cc1` (centres undefined), the figure is -4.54%; as for `COc1ccc(-c2cc3ncccc3cn2)cc1`, 48.1% (active); as for `COC(=O)Cc1csc(/N=C/c2c(O)n(-c3cccc(C(F)(F)F)c3)c(=O)c3ccccc23)n1`, -13%. With `CCc1ccc(CNC(=O)C2CCN(c3nnc(C)c4c(C)n(-c5ccc(C)cc5)nc34)CC2)cc1`, the inhibition is -8.9%. Consider `CN(C)c1ccc(/C=C/C(=O)c2ccc(C(C)(C)C)cc2)cc1[N+](=O)[O-]`, for which the inhibition is 7.14%.

As to `Cc1ccc(S(=O)(=O)N[C@@H](Cc2ccccc2)C(=O)N2CCC(C(=O)N[C@H](C(=O)O)C(C)O)CC2)cc1` (some centres undefined), the inhibition is -16.1%. As for `CCOc1cc(C(=O)N(Cc2ccccc2)c2ccc(C)cc2)ccc1OCC(=O)N1CCOCC1`, the figure is -12.7%; as for `Cc1ccc(S(=O)(=O)N2CCCCC2)cc1C(=O)N(C)CC(=O)Nc1cccc(F)c1`, 2.44%. Then `O=C1C=C(c2cccc(Cl)c2)C[C@@H](c2ccc(F)cc2)C1`, with 37.3% (active).
